CSC inhib = cancer stem cell viability inhibitors, primary screen, luminescence. cancer stem cell-like cells viability. inhibition, % at 7.5 µM. 300,000 tested, 1.1% active. AID 2717, 2010; in the data active means inhibition above about 75%; tested in HMLE shEcad cells
MPTP block = mitochondrial permeability transition pore inhibitors, primary screen, biochemical, isolated mouse mitochondria, absorbance; Ca2+ swelling absorbance, 30 min; inhibition, % at 10 µM; 360,000 tested, 1.4% active; AID 602449, 2012;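 active means inhibition of 50% or more, scaled per plate between neutral and stimulator controls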
Gli-Sufu antag = Gli-Sufu pathway antagonists, primary screen, luciferase luminescence, Sufu-KO-LIGHT cells, uHTS; Sufu-KO-LIGHT fibroblasts, Gli luciferase reporter luminescence; inhibition, % at 5 µM; 340,000 tested, 0.74% active; AID 588413, 2011;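 active means inhibition above about 55%, limit read from the data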
GRIN3A LBD mod = binders of NR3A ligand-binding domain, primary screen, biophysical, differential scanning fluorimetry, uHTS. AID 1259313, 2017. 340,000 tested, 2.5% active. Tm shift relative to glycine control, % at 25 µM. Glutamate receptor ionotropic, NMDA 3A (GRIN3A) ligand-binding domain. NR3A LBD differential scanning fluorimetry, Tm shift; 0% = protein alone, 100% = glycine-bound protein;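 active means melting temperature shift of at least 10% of the positive control shift, at one fixed dose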
Mdm2-MdmX inh = inhibitors of human Mdm2-MdmX association, primary screen, cell-based, luminescence, split luciferase, SaOS-2, uHTS | Protein Mdm4 (Homo sapiens) + E3 ubiquitin-protein ligase Mdm2 (Homo sapiens), … | SaOS-2 split-luciferase Mdm2/MdmX complementation | inhibition, % at 8 µM | 330,000 tested, 3% active | AID 485346, 2010;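 active means inhibition of at least 50% at 8 µM in the primary screen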
Target sequence (O15151 whole entry, looked up): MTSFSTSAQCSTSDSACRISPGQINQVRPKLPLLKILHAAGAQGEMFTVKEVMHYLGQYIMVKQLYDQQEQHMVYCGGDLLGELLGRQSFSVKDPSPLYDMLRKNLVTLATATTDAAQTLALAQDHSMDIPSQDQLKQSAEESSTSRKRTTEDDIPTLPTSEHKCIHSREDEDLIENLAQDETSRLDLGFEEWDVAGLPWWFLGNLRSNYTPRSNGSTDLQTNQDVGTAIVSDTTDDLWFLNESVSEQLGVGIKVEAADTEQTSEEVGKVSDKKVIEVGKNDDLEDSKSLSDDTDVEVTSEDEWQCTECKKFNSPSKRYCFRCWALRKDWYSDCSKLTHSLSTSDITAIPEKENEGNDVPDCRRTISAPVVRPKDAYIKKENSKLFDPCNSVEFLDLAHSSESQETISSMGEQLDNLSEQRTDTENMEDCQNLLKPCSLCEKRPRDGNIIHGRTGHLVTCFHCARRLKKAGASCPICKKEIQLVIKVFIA
Target sequence (Q00987 whole entry, looked up): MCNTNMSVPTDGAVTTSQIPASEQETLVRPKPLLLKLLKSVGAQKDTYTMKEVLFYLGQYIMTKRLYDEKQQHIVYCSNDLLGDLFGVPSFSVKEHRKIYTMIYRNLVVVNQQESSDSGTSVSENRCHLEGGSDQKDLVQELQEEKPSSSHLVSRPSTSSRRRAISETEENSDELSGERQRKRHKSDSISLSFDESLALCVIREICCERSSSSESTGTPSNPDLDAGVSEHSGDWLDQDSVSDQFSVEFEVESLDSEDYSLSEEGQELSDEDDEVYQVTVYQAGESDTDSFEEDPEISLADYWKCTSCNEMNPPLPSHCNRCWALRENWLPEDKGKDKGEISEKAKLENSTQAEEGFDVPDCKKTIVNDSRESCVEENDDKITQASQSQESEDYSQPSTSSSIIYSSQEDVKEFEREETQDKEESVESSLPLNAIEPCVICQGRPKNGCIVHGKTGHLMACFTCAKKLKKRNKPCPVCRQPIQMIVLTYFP
Beta cell apopt = inhibitors of cytokine-induced beta cell apoptosis, primary screen, luminescence. INS-1E cytokine-induced death, ATP luminescence, 48 h; percent of positive-control rescue, neutral wells zero. AID 435005, 2010. protection from apoptosis, % (test concentration not listed). 300,000 tested, 0.8% active;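 active means Every replicate reaches about 75%, or at least half do and their mean reaches it too, limit read from the data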;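 further: higher means more ATP so stronger rescue from cytokine killing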
Each line names hits and unclear results; the compound was inactive in the other large screens. Sampled rows, rich in hits. Any-hit rate of the full collection: about 6.6%.

CN(C)S(=O)(=O)N1CCc2ccc(NC(=O)c3ccc(C(F)(F)F)cc3)cc2C1	none
Cn1ncc([N+](=O)[O-])c1C(=O)Nc1ccc(-c2nc3ccccc3[nH]2)cc1	none (no result: GRIN3A LBD mod)
NCCc1nc(-c2ccccc2)cs1	none
COc1cc(C(F)(F)F)c(C(=O)N(C)Cc2cccc(Cl)c2)cn1	GRIN3A LBD mod 13.9
CC(=O)c1cccc(NC(=O)Nc2ccc3c(c2)CCC3)c1	GRIN3A LBD mod 22.4
C#CCOCCOCCOCCNc1nc(N2CCN(C(=O)CCCCCCCCCCNC(=O)[C@H]([C@@H](C)CC)n3cc(CCCCN=C(N)N)nn3)CC2)nc(N2CCN(C(=O)CCCCCCCCCCNC(=O)[C@@H]([C@H](C)O)n3cc(C)nn3)CC2)n1	none
CCOc1ccc(OCC)c(NC(=O)CN2CCN(CC(=O)NC(C)C)CC2)c1	none
Cc1cccc(C(=O)OC(C)C(=O)N2CCc3ccccc3C2)c1C (stereo unspecified)	none
c1ccc(-c2c(-c3ccccc3)n(Cc3ccco3)c3ncnc(NCCCn4ccnc4)c23)cc1	CSC inhib 133.2
COc1cc(F)c(C(=O)NC(C)(C)CO)cc1OC	none
O=c1c2[nH]c3ccc(Br)cc3c2ncn1CCCn1ccnc1	GRIN3A LBD mod 16
CCOc1ccc2c(c1)sc1nc(C(=O)OC)cc(=O)n12	none
COc1ccc(C(=O)CC(=O)Nc2ccc([N+](=O)[O-])cc2)cc1	GRIN3A LBD mod 24.4 (no result: CSC inhib, Beta cell apopt)
CC(C)c1ccc2c(c1)CCC1C(C)(CN)CCCC21C (stereo unspecified)	CSC inhib 116 (no result: Mdm2-MdmX inh)
CCOC(=O)C1Oc2ccccc2C(c2ccc(OC)cc2)=C1C(=O)OC (stereo unspecified)	GRIN3A LBD mod 12.7 (no result: CSC inhib, Beta cell apopt)
O=C(COC(=O)c1cc(-c2ccccc2)nc2ccccc12)Nc1ccc2c(c1)OCO2	GRIN3A LBD mod 12.6
O=S1(=O)c2ccc(Br)cc2N2CCC[C@@H]2CN1C1CC1	none (no result: CSC inhib, Mdm2-MdmX inh, Beta cell apopt)
Oc1ccc2c(c1)c1ccccc1c1ncccc21	GRIN3A LBD mod 31 (no result: CSC inhib, Mdm2-MdmX inh, Beta cell apopt)
CCN(C[C@H]1N[C@@](CC)(C(=O)OC)[C@H]2C(=O)N(C)C(=O)[C@@H]12)S(=O)(=O)c1ccc(C(C)(C)C)cc1	GRIN3A LBD mod 18 (no result: CSC inhib)
Cc1cc(C)nc(NC(=O)/C=C/c2ccc3c(c2)OCO3)c1	CSC inhib 84.5
Cc1cc(NC(=O)c2cccc(S(=O)(=O)N3c4ccccc4CC3C)c2)no1 (stereo unspecified)	none
O=C(c1cccc(N2C(=O)C3CC=CCC3C2=O)c1)N1CCCCCC1 (stereo unspecified)	none (no result: CSC inhib, Beta cell apopt)
O=[N+]([O-])c1cc([N+](=O)[O-])c(Oc2ccc(Br)cc2Br)cc1NN1CCCCC1	none
O=C(CC1CC2CCC1C2)NCCc1ccc(Cl)cc1 (stereo unspecified)	Beta cell apopt 84.9
NC(=O)c1c(/N=C/c2cccnc2)sc2c1CCCC2	GRIN3A LBD mod 11
Cc1occc1C(=O)N/N=C/c1c[nH]c2ccccc12	GRIN3A LBD mod 12.7
COc1ccc(CNC(=O)CN(CCC(C)C)S(=O)(=O)c2ccc3c(c2)OCCO3)cc1	GRIN3A LBD mod 154
CC(=O)Nc1cc2c(cc1C(C)=O)OCCO2	GRIN3A LBD mod 13
O=Nc1ccc(O)c2ncccc12	none
Cc1cc(C)c(-c2cc(NC(=O)COC(=O)c3ccc(NC(=O)CC#N)cc3)n(-c3ccccc3)n2)cc1C	GRIN3A LBD mod 27.2
Cc1ccc(S(=O)(=O)Nc2ccccc2N(C)S(=O)(=O)c2ccc(C)cc2)cc1	GRIN3A LBD mod 13, Beta cell apopt 110
CC(NC(=O)COC(=O)c1cc(=O)c2ccccc2o1)c1ccccc1 (stereo unspecified)	none
COc1ccc(C)cc1NC(=O)C(Sc1nnc2ccccn12)c1ccccc1 (stereo unspecified)	GRIN3A LBD mod 14.8
O=C1C=C(c2ccc(F)cc2OCc2ccccc2)C[C@@H](c2ccc(Cl)cc2)C1	Beta cell apopt 111
Cc1ccc(S(=O)(=O)Nc2ccc(Nc3ccccc3)cc2)cc1	GRIN3A LBD mod 24
CCC(CC)C(=O)c1c[nH]c(C(=O)NCc2ccccc2OC)c1	none
C#Cc1ccc(CN2CCCC(C(=O)Nc3ccccc3Oc3cccnc3)C2)cc1 (stereo unspecified)	none
Cc1ccc2c(C)c(C(=O)Nc3ccc(S(N)(=O)=O)cc3)oc2c1C	none
CN1OC[C@@H]2CN(C(=S)NCCc3ccccc3)[C@H](c3ccc(N4CCCCC4)cc3)C[C@@H]21	none (no result: CSC inhib, Gli-Sufu antag, GRIN3A LBD mod, Mdm2-MdmX inh, Beta cell apopt)
Cc1ccccc1NC(=O)COC(=O)c1cccnc1	none
COCCCNC(=O)Cn1nnc(-c2ccc(NC(=O)c3cccnc3)cc2)n1	Beta cell apopt 97 (no result: MPTP block, Gli-Sufu antag, GRIN3A LBD mod)
CC(C)N(C)c1ncnc2c1ncn2[C@H]1CN(CCN2CCOCC2)C[C@@H](CO)O1	none (no result: CSC inhib, Gli-Sufu antag, GRIN3A LBD mod, Mdm2-MdmX inh, Beta cell apopt)
Cc1cc(NCCCn2ccnc2)n2nc(-c3ccc(Cl)cc3)cc2n1	none
N#Cc1cccc(NC(=O)c2ccccc2C(=O)O)c1	none
COc1cccc(-c2noc(C(C)n3nc(C)c([N+](=O)[O-])c3C)n2)c1 (stereo unspecified)	GRIN3A LBD mod 14
C#CCOCCOCCOCCNc1nc(N2CCN(C(=O)CCCCCCCCCCNC(=O)[C@H](CCCCN)n3cc(C)nn3)CC2)nc(N2CCN(C(=O)CCCCCCCCCCNC(=O)[C@H](CCCN=C(N)N)n3cc(C[C@@H](C)CC)nn3)CC2)n1	CSC inhib 168, Beta cell apopt 100 (no result: MPTP block)
CCC1OC(C(C)C)Cc2[nH][nH]c(=O)c21 (stereo unspecified)	none (no result: CSC inhib, Gli-Sufu antag, GRIN3A LBD mod, Mdm2-MdmX inh, Beta cell apopt)
CN(C)c1ccc(C(CNS(=O)(=O)c2ccc3ccccc3c2)c2c[nH]c3ccccc23)cc1 (stereo unspecified)	GRIN3A LBD mod 16.3
Oc1ccc(N=Nc2n[nH]c(-c3ccccc3)n2)cc1	GRIN3A LBD mod 10.2
O=C(Nc1ccccc1)c1ccc(NCCN2C(=O)CCC2=O)c([N+](=O)[O-])c1	none
O=C1CC[C@@H](O)CCN1CC[C@H](Sc1ccc(Br)cc1)c1ccccc1	none
CC(=O)c1c(C)[nH]c(C(=O)OCC(=O)c2c(N)n(CC(C)C)c(=O)n(C)c2=O)c1C	none (no result: CSC inhib)
O=[N+]([O-])c1c(NCCCO)cc(SCc2ccco2)c2nonc12	none
CC1CCCN(C2(O)C(=O)Nc3ccc(Cl)cc32)C1 (stereo unspecified)	none
Cc1ccccc1Oc1cc(-n2ncc(Cl)c(Cl)c2=O)ncn1	CSC inhib 108, Beta cell apopt 99 (no result: Mdm2-MdmX inh)
Cc1ccccc1N1CCN(C(=O)c2ccc(Oc3ccc(C(F)(F)F)cn3)cc2)CC1	CSC inhib 87
COc1ccc(NC(=O)c2cccc(-c3ccc(O)cc3)c2)cn1	CSC inhib 86
